# Compound activity deposited in PubChem BioAssay by several laboratories.
# Compounds with a hit are over-represented: about 28% of the library has one in this group of screens.
# CYP2C19 inh: human CYP2C19 inhibition; inhibition, % at 5 µM; CYP2C19 Supersomes, luciferin-H EGE luminescence, 30 min; AID 778; actives 21% (n = 96,000); P33261;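 active = CYP2C19 inhibition above a set limit at 5 µM in the primary screen, cut at about 50% in these data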;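 also: plate controls were negative control wells for no effect and 2.5 mM tranylcypromine positive control for full effect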
# CYP2C9 inh: human CYP2C9 inhibition; P11712; CYP2C9 Supersomes, luciferin-H conversion, luminescence; inhibition, % at 5 µM; actives 20% (n = 96,000); AID 777;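 active = blocking of liver enzyme CYP2C9 beyond about 50% at 5 µM, limit read from the data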
# Target sequence (P11712 whole entry, looked up): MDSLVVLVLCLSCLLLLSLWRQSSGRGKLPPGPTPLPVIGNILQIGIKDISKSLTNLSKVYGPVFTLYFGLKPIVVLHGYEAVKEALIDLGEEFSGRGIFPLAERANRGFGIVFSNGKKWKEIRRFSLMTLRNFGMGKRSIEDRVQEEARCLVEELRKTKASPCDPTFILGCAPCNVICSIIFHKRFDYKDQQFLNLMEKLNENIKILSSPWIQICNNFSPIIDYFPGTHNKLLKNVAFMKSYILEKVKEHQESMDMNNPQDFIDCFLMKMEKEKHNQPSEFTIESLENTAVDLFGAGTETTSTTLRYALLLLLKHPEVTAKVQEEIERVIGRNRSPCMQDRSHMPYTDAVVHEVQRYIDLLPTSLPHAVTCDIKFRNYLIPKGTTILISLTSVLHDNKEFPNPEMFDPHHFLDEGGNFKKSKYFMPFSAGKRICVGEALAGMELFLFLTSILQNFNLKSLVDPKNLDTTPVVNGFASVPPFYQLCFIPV
# CYP2C19 activ: increases human CYP2C19 enzyme activity; AID 1025; activation factor at 5 µM; 96,000 tested, under 10 active; P33261; recombinant CYP2C19, luciferin-H EGE luminescence; active compounds read high; 0 = fully inhibited enzyme, 1 = untreated enzyme;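 active = activation factor of at least 2 at 5 µM in the primary screen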;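 also: 0 = wells with 2.5 mM tranylcypromine and 1 = vehicle-only wells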
# CYP2C9 activ: activators of human CYP2C9 | recombinant CYP2C9, luciferin-H conversion, luminescence; active compounds read high; factor 1 = untreated enzyme, 0 = blocked | activation factor at 5 µM | actives 1.4% (n = 96,000) | AID 1024;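 active = activation factor of 2 or more for CYP2C9 at a 5 µM dose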;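 also: 0 = sulfaphenazole-blocked wells and 1 = vehicle-only wells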
# DAT uptake mod: modulates human dopamine transporter uptake under cocaine | LLC-PK1 hDAT cells, [14C]-dopamine uptake with cocaine IC80; actives deviate in either direction | Q01959 | B-score at 10 µM | actives 1.3% (n = 110,000) | AID 449768;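 active = Z score or B-score, a plate-position-corrected score, falls beyond the plate's 99.7% confidence bounds, in either direction; inactive = both scores lie inside the 99.7% bounds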;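 also: scored against the spread of the other compound wells on the same plate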
# D1 allo mod: allosteric modulators of human D1 dopamine receptor | P21728 | HEK293 D1, CRE-luciferase, dopamine EC30 potentiation; actives deviate in either direction | B-score at 10 µM | actives 5.9% (n = 58,000) | AID 641;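 active = luminescence count or its row- and column-corrected plate score outside the 99.7% band of the plate's sample wells, on either side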
# * = called active by the depositor; · = no result shown.
SMILES,CYP2C19 inh,CYP2C9 inh,CYP2C19 activ,CYP2C9 activ,DAT uptake mod,D1 allo mod
CCCC(=NCc1ccccc1)C1=C(O)C(C(=O)OC)C(C)(C)CC1=O (configuration not stated),92.8*,63.6*,0.1,0.4,-0.382,·
Cc1nc2c(o1)CCc1ccccc1C2N1CCN(C)CC1 (configuration not stated),-7.4,-17.4,1.1,1.2,-0.512,·
O=C1NCCCC1C(=O)N1CCN(C(c2ccccc2)c2ccccc2)CC1 (configuration not stated),-4.9,2.2,1,1,-0.323,-1.42
COc1ccc(NC(=O)C2CCCN2S(=O)(=O)c2ccc(F)cc2)cc1 (configuration not stated),64.2*,92.6*,0.4,0.1,-0.804,·
CCN(CC)S(=O)(=O)c1cc(C(=O)Nc2cc(Cl)ccc2N2CCN(C)CC2)ccc1Cl,16.3,39.3,0.8,0.6,2.88*,·
O=C(c1cnc2n(c1=O)CCS2)N1CCN(c2ccc([N+](=O)[O-])cc2)CC1,-5.9,8.8,1.1,0.9,-0.618,·
O=c1cc(CN2CCN(CCO)CC2)c2cc3c(cc2o1)CCC3,0.9,-13.1,1,1.1,0.306,·
CC(Sc1nnc(CNc2cccc3ccccc23)n1-c1ccccc1)C(=O)N/N=C/c1ccco1 (configuration not stated),15.0,13.2,0.8,0.9,0.67,·
O=C(Nc1ccc(Cl)cc1)N1CCN(c2ccccc2)CC1,·,·,·,·,-0.535,·
CCn1nc(-c2ccccc2)c2nc3ccccc3nc21,12.1,19.2,0.9,0.8,0.101,2.19
CCOC(=O)COc1cc(Br)c(C2NC(=O)NC(C)=C2C(C)=O)cc1OCC (configuration not stated),16.5,35.3,0.8,0.6,-1.32,·
Cc1cnn(C(=S)NCCc2ccccc2)c1,84.3*,29.2,0.2,0.7,0.00904,0.807
CC(C)CC(CO)N1CCN(C(=O)c2cccc(Cl)c2)CCC1=O (configuration not stated),·,·,·,·,0.0199,·
CCOc1ccc(C(=O)NC(=S)Nc2ccccc2N2CCC(C)CC2)cc1[N+](=O)[O-],27.2,71.9*,0.7,0.3,-0.321,·
N#Cc1c(NC(=O)CN2CCCCC2)sc2c1CCC2,32.9,23.7,0.7,0.8,-0.158,1
CN(C)c1nc(SCCOC(=O)Nc2ccccc2)nc(N(C)C)n1,98.7*,67.8*,0,0.3,0.584,0.632
CCCSc1nc(C)cc(C)c1C(N)=O,-23.9,-12.3,1.2,1.1,-0.219,·
COc1ccc(/C(O)=C2/C(=O)C(=O)N(CCN3CCOCC3)C2c2ccccn2)cc1 (configuration not stated),-3.0,-6.1,1,1.1,-0.597,-1
COc1ccc(-c2nc(N)ncc2Oc2ccccc2Br)c(O)c1,48.2,41.8,0.5,0.6,-0.291,14.3*
c1ccc(CCCNc2ncccn2)cc1,·,·,·,·,-0.0444,·
O=C(CSc1nncs1)N1c2ccccc2Sc2ccccc21,62.4*,37.0,0.4,0.6,-0.669,0.223
COCCNC(=O)Cn1c(=O)n(Cc2ccc(C(=O)NCc3ccco3)cc2)c(=O)c2ccccc21,·,·,·,·,·,-1.89
COC(=O)c1ccc(CSc2nnc3n(Cc4ccccc4OC)c(=O)c4ccccc4n23)o1,71.8*,74.0*,0.3,0.3,0.317,·
COc1ccccc1NC(=O)CCSc1nnnn1C,7.2,-3.4,0.9,1,·,1.5
O=C(CSC1CC(=O)N(CC(c2ccccc2)c2ccccc2)C1=O)Nc1ccc(Cl)cc1 (configuration not stated),53.4*,85.3*,0.5,0.1,-0.39,·
O=C(CCN(CCO)Cc1ccccc1)Nc1ccc(Br)cc1,69.4*,63.4*,0.3,0.4,0.556,0.211
Cc1ccc(NC(=O)NC2CCCN2S(=O)(=O)c2ccc(Cl)cc2)cc1 (configuration not stated),72.6*,86.9*,0.3,0.1,0.338,·
Cc1cc2ccccc2c(=O)n1CC(=O)Nc1ccc2c(c1)OCCO2,55.7*,62.9*,0.4,0.4,0.0169,1.04
CCCn1c(SCC(=O)c2cc(C)ccc2C)n[nH]c1=O,9.5,12.6,0.9,0.9,1.16,·
O=C(NCc1cccs1)C1CCN(c2ccc(S(=O)(=O)N3CCOCC3)cc2Cl)CC1,47.6,58.5*,0.5,0.4,-0.663,0.674
